Measured values as given in PubChem BioAssay.
The source made the active and inactive calls.

Key:
Albumin (Bos taurus) = Albumin (Bos taurus) (UniProt P02769); experiment: bovine serum albumin binders on microarray, profiling panel, artefact control for SMM control protein annotation, biochemical, small-molecule microarray, Alexa647 label, 635/667 nm fluorescence (AID 1118); conditions: BSA-A647 binding, fluorescence 635 nm, higher = more signal;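 further: score merges 667 nm emission intensity and signal-to-noise per printed compound spot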
[1] = small-molecule microarray binders of probe aXIP, primary screen, biochemical, NeuroSMM set, 635/667 nm fluorescence (AID 1119); conditions: higher = more signal, called active from +8 up or from −8 down;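 further: probe is the protein aXip251-270 applied at 1 µg/mL to compound-printed slides; binding of probe to printed compounds measured as 667 nm fluorescence plus signal to noise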
[2] = small-molecule binders of probe aNOTCH3, primary screen, biochemical, small-molecule microarray, 635/667 nm fluorescence (AID 1120); conditions: higher = more signal;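 further: probe is a biotin-tagged antibody raised against NOTCH3 rather than NOTCH3 protein; score merges spot fluorescence near 667 nm with spot signal to noise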
[3] = small-molecule binders of probe aNOTCH2, primary screen, biochemical, small-molecule microarray, 635/667 nm fluorescence (AID 1121); conditions: higher = more signal;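 further: score merges feature fluorescence read at 667 nm with its signal to noise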
[4] = target: Carbonic anhydrase 2 (Homo sapiens) (UniProt P00918); experiment: CAII small-molecule binders, profiling panel, biochemical, small-molecule microarray, Alexa647-labelled CAII (AID 1122); conditions: CAII-A647 binding fluorescence, higher = more signal
[5] = COS7 lysate on small-molecule microarray, probe aHis, 635 nm (AID 1123); conditions: COS7 cell lysate, fluorescence, higher = more signal;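 further: z-score combines 667nm fluorescence intensity with signal-to-noise per printed compound spot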
[6] = compound binding in COS7 lysate, probe aLAP1, primary screen, cell lysate, small-molecule microarray (AID 1124); conditions: probe aLAP1, fluorescence, higher = more signal;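 further: lysate comes from COS7 cells expressing LAP1 and is applied at 0.3 µg/mL; score merges spot fluorescence near 667 nm with signal-to-noise over triplicate slides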
Sam68 (KHDRBS1) = experiment: Sam68 small-molecule binders, primary screen, biochemical, small-molecule microarray, 635 nm fluorescence (AID 1125); conditions: small-molecule microarray binding, higher = more signal;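 further: score merges 667 nm channel intensity with signal to noise over triplicate slides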
[7] = tested on: Chordin-like protein 2 (CHRDL2); experiment: CHRDL2 small-molecule binders, primary screen, biochemical, small-molecule microarray, 635 nm fluorescence (AID 1126); conditions: small-molecule microarray binding, fluorescence 635 nm; higher = more signal;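 further: printed compound slides probed with Chrdl2 protein at 4 µg/mL for 1 h at 4 C; score merges 667 nm emission intensity with signal to noise over three replicate slides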
[8] = target: Concanavalin-A (Canavalia ensiformis) (UniProt P02866); experiment: ConA small-molecule binders, primary screen, artefact control for SMM control protein annotation, biochemical, small-molecule microarray, Alexa647 label, 635 nm (AID 1127); conditions: ConA-A647 binding fluorescence, higher = more signal;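 further: z combines 667 nm emission intensity with signal-to-noise across three replicate slides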
[9] = anti-His antibody binders, primary screen, artefact control for SMM control protein annotation, biochemical, small-molecule microarray, 635 nm fluorescence (AID 1128); conditions: anti-His Alexa647 antibody binding, higher = more signal;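 further: score merges feature fluorescence with signal-to-noise for each printed compound spot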
[10] = tested on: Human papillomavirus type 1a E7 protein (residues 1-88); experiment: HPV1a E7 small-molecule binders, primary screen, biochemical, small-molecule microarray, residues 1-88, 635 nm (AID 1129); conditions: small-molecule microarray binding, fluorescence 635 nm; higher = more signal
[11] = target: Focal adhesion kinase 1 (Homo sapiens) (UniProt Q05397); experiment: small-molecule microarray binders of FAK, primary screen, biochemical, 635/667 nm fluorescence, BSA, DTT (AID 1130); conditions: PTK2 binding, 635 nm fluorescence, higher = more signal;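 further: composite of spot emission at 667 nm and signal to noise over triplicate slides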
[12] = tested on: Fibrinogen (Alexa647-labelled); experiment: fibrinogen binders on compound microarrays, profiling panel, artefact control for SMM control-protein annotation, biochemical, small-molecule microarray, 635/667 nm fluorescence (AID 1131); conditions: fibrinogen-A647 binding fluorescence, higher = more signal;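 further: z-score merges 667 nm fluorescence with per-spot signal-to-noise over triplicate slides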
[13] = target: Follistatin (Homo sapiens) (UniProt P19883); experiment: follistatin binders on small-molecule microarrays, primary screen, biochemical, small-molecule microarray, 635/667 nm fluorescence (AID 1132); conditions: FST binding, 635 nm fluorescence, higher = more signal
[14] = target: Fibroblast growth factor 2 (Homo sapiens) (UniProt P09038); experiment: FGF2 binders on small-molecule microarrays, primary screen, biochemical, small-molecule microarray, 635/667 nm fluorescence (AID 1133); conditions: small-molecule microarray binding, FGF2, fluorescence 635/667; higher = more signal
[15] = mitochondrial membrane potential change in A549 cells, profiling panel, cell-based, JC-1 fluorescence, basal, 24 h, 100 nL (AID 1138); conditions: higher = more signal;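 further: A549 lung adenocarcinoma cells under basal conditions with no added stimulus; test concentration not given here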
Lefty1 = Lefty1 binders on small-molecule microarrays, primary screen, biochemical, small-molecule microarray, 635/667 nm fluorescence (AID 1139); conditions: small-molecule microarray binding, fluorescence 635/667; higher = more signal
[16] = tested on: wheat germ agglutinin (Triticum aestivum), Alexa647-labelled; experiment: wheat germ agglutinin binders on compound microarrays, profiling panel, artefact control for SMM control-protein annotation, biochemical, small-molecule microarray, 635/667 nm fluorescence (AID 1140); conditions: WGA-A647 binding, 635 nm fluorescence, higher = more signal;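 further: score merges 667 nm feature emission with signal to noise over triplicate slides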
[17] = target: Luciferin 4-monooxygenase (Photinus pyralis) (UniProt P08659); experiment: firefly luciferase enzyme inhibitors, primary screen, biochemical, luminescence, purified enzyme, 2006 set (AID 1141); conditions: SteadyGlo luminescence, 30 min, higher = more signal, called active from +8 up or from −8 down;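 further: cell-free assay with purified firefly luciferase at 100 ng per well in PBS; test concentration not given here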
Chain of Luciferin 4-monooxygenase (Photinus pyralis) (P08659 whole entry, looked up): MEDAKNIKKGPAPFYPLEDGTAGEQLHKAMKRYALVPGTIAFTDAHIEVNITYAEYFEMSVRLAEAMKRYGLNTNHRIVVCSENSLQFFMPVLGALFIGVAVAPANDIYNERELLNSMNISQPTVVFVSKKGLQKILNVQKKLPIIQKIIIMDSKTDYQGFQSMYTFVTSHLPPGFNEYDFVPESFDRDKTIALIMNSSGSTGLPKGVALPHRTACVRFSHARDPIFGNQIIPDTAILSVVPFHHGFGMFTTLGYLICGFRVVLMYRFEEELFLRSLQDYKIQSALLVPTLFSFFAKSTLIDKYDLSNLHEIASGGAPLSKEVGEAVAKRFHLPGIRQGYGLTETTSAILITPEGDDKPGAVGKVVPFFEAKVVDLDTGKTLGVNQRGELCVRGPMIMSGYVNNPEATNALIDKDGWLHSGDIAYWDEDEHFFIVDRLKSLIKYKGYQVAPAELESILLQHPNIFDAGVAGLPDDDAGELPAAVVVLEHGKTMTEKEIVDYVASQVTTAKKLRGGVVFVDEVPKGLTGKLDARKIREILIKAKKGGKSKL

Chain of Fibroblast growth factor 2 (Homo sapiens) (P09038 whole entry, looked up): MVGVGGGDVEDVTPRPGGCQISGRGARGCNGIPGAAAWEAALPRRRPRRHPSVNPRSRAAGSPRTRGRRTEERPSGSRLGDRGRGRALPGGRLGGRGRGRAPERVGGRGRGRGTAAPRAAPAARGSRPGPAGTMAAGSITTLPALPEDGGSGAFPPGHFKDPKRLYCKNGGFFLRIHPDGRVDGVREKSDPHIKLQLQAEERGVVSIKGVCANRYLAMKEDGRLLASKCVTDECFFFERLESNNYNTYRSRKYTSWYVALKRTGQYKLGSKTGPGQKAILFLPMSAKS
Chain of Follistatin (Homo sapiens) (P19883 whole entry, looked up): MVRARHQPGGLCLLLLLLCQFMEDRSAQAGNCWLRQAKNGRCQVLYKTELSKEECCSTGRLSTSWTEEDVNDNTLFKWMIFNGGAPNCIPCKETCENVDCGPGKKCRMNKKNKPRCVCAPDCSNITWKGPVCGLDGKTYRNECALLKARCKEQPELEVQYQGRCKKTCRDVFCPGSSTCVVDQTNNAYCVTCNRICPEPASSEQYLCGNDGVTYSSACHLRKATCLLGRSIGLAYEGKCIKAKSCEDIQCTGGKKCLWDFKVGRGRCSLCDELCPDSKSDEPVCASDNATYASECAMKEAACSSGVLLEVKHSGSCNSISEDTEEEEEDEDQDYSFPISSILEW
Chain of Albumin (Bos taurus) (P02769 whole entry, looked up): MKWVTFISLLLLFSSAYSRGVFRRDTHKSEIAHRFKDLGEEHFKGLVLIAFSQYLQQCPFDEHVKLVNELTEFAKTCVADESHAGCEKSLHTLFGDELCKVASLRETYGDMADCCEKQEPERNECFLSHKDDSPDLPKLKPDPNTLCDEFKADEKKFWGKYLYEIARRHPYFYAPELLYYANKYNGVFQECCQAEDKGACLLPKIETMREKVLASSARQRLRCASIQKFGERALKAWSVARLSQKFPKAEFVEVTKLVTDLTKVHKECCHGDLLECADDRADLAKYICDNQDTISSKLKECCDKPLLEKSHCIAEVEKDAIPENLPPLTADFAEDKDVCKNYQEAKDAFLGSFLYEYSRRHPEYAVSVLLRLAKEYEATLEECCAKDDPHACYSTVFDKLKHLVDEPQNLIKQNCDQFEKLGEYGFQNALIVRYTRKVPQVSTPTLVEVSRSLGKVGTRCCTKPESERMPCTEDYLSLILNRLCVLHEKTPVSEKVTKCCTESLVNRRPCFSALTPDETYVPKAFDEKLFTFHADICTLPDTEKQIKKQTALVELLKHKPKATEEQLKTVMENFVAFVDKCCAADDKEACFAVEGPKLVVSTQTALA
Chain of Concanavalin-A (Canavalia ensiformis) (P02866 whole entry, looked up): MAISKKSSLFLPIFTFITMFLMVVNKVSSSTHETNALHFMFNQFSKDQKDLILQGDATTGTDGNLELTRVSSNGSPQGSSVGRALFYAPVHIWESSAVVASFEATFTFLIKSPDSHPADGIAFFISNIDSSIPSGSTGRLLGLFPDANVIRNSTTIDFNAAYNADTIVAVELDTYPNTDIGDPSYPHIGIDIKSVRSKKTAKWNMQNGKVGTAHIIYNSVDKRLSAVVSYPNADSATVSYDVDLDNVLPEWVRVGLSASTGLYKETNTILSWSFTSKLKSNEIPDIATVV
Chain of Focal adhesion kinase 1 (Homo sapiens) (Q05397 whole entry, looked up): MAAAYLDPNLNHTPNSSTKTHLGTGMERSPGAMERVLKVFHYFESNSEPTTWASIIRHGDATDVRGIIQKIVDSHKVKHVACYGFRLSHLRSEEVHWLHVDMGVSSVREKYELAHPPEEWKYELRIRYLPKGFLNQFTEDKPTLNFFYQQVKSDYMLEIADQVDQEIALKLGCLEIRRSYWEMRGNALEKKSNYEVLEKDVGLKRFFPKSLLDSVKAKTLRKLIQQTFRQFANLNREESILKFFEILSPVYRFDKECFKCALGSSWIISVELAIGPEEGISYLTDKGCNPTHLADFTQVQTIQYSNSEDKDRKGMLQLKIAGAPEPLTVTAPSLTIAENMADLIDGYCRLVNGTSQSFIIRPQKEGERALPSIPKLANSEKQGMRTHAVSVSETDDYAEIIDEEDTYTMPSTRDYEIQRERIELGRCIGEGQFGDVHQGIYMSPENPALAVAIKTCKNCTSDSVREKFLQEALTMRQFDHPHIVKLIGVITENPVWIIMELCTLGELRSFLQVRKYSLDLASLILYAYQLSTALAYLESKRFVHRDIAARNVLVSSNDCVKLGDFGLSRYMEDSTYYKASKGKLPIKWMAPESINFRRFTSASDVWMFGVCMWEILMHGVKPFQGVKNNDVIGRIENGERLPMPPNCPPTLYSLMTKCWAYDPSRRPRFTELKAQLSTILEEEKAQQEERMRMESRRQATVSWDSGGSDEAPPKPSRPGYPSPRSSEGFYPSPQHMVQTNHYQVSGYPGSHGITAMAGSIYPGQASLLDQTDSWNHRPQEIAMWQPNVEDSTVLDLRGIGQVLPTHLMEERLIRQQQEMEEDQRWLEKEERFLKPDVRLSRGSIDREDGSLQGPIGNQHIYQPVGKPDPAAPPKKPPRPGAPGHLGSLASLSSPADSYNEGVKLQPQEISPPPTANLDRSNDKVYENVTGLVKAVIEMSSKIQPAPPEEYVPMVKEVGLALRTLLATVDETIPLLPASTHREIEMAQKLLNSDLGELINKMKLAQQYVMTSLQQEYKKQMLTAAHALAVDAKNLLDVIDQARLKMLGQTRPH

SMILES	composite z-score (Albumin (Bos taurus))	composite Z-score [1]	composite z-score [2]	composite z-score [3]	composite z-score [4]	composite z-score [5]	composite z-score [6]	composite z-score (Sam68 (KHDRBS1))	composite z-score [7]	composite z-score [8]	composite z-score [9]	composite z-score [10]	composite z-score [11]	composite z-score [12]	composite z-score [13]	composite z-score [14]	z-score [15]	composite z-score (Lefty1)	composite z-score [16]	z-score [17]
CC(CCN1CCCc2nc(C)c(C)cc21)=NO[C@H](C)c1cn([C@@H]2COC[C@H]2O)nn1	-0.392	0.37 (inactive)	0.106	-0.0741	0.25	-0.205	0.58	1.32	0.854	0.351	0.652	0.793	1.19	0.704	0.622	0.743	-0.0769	0.764	0.205	0.711 (inactive)
C=CC[C@@H]1C=C[C@H](ON=C[C@@H](NS(=O)(=O)c2ccc(C)cc2)[C@H](C)C=CCC(=O)OC)[C@@H](CO)O1	0.766	0.819 (inactive)	0.0232	-0.0393	-0.277	-0.327	0.0555	-0.483	0.487	-1.58	1.34	-0.205	-0.0954	-0.193	0.774	0.349	-0.0376	0.625	0.511	1.18 (inactive)
C=C(C)C(=O)OC[C@H]1CN2[C@@H](CC[C@@H](C)[C@@H]2c2ccc(Br)cc2)C(=O)O1	-0.625	0.27 (inactive)	-0.0362	-0.104	0.079	0.379	0.318	0.428	0.698	-0.426	2.44	0.0456	-0.174	-0.613	0.489	0.108	0.47	0.264	-0.034	-2.88 (inactive)
CCO[C@H](c1cc(OC)cc([N+](=O)[O-])c1OC)[C@H](C)[C@@H](OC)[C@H](C)C=CCC(=O)OC	0.825	0.179 (inactive)	-0.0947	-0.0907	0.725	0.0657	-0.0242	0.724	-0.0602	0.666	-0.406	0.257	0.115	0.949	0.0822	0.183	0.163	-0.125	0.298	0.114 (inactive)
COC(=O)[C@H](C)NC(=O)CCC1CC(OC(=O)NCc2ccc3c(c2)OCO3)CC2(CCCC(COC(=O)NCCc3ccc(Cl)cc3)O2)O1 (stereo not given in full)	0.293	0.0601 (inactive)	0.0129	-0.0974	0.0233	0.043	-0.0478	0.422	1.26	-0.455	1.22	0.377	0.142	0.275	0.758	0.742	-0.928	0.398	0.268	0.839 (inactive)
O=C1C=C[C@@H](O)[C@@H]2[C@@H]3C(=O)N(Cc4ccc5c(c4)OCO5)C(=O)[C@@H]3CC[C@@H]12	0.147	-0.88 (inactive)	0.123	-0.0567	-0.137	0.163	0.129	0.627	0.761	0.748	0.314	0.867	0.185	0.546	0.382	0.569	-0.635	0.585	0.0599	-0.276 (inactive)
CO[C@@H]1COC(=O)[C@H](CCSC)NC(=O)CC=C[C@@H](C)COC(=O)[C@@H]2CCCN2C(=O)CC=C[C@H]1C	-1.43	0.605 (inactive)	0.0306	-0.199	-0.291	-0.462	-0.328	0.34	0.946	-0.353	0.0289	0.258	-0.702	-1.13	0.779	0.889	0.215	1.15	-1.37	-0.0167 (inactive)
COc1ccc(O[C@H]2C=C[C@@H](C#Cc3ccccc3)O[C@@H]2CO)cc1	0.271	0.446 (inactive)	-0.0932	0.113	0.314	0.962	0.0803	-0.006	0.176	0.869	-0.0687	0.071	0.0306	0.744	0.365	0.0738	0.511	0.71	0.48	-1.67 (inactive)
CCC1=NOC(CCC2CC(OC(=O)NCc3cccc4c3OCO4)CC3(CCCC(COC(=O)NCCc4ccc(Cl)cc4)O3)O2)C1 (stereo not given)	0.585	-0.0197 (inactive)	-0.0647	-0.0651	0.228	0.599	-0.29	0.712	-0.0546	0.0985	0.696	0.459	-0.123	0.663	0.0801	1.24	-0.415	0.497	-0.191	0.74 (inactive)
